Results reported in PubChem BioAssay (NCATS).
Inconclusive results are not listed. Calls of active or inactive are those of the source. Unless noted, calls come from the whole dose curve; as a rule, active = well fitted curve in the direction sought with a large enough effect; inconclusive = small, poorly fitted or top-dose-only effect, or another doubt; inactive = no such curve, though single readings can be large; an effect the other way counts as inactive or inconclusive.

Assays:
[1] = qHTS to identify inhibitors of the type 1 interferon - major histocompatibility complex class I in skeletal muscle: primary screen against the NCATS LOPAC collection (AID 1347405);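 note: lytic HiBiT luminescence reporting HLA-B protein level; % is set by controls: 0 for no effect and ±100 for the full control effect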
How it was run: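 Immortalized human C25cl48 myoblasts with HiBiT knocked into endogenous HLA-B*08:01 were stimulated with 4.0 ng/ml IFN-beta and given compounds in a 7-point, 1:4.3 titration from 46 uM final; after 24 hrs, lytic HiBiT luminescence was read.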

[2] = qHTS for inhibitors of adenylyl cyclases using a fission yeast platform: a pilot screen against the NCATS LOPAC library (AID 1347410);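 note: plate controls were DMSO vehicle for no effect and DPI positive control for full effect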
How it was run: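 Inhibition of GNAS-stimulated AC9 activity in S. pombe was inferred from derepression of a PKA-repressed fbp1-GFP reporter, measured as cytometric fluorescence after 18 h at 30C with compounds at up to 57 µM.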

[3] = target: Calcium and integrin-binding protein 1 (Homo sapiens) (UniProt Q99828); assay: Validation qHTS for Identification of Calcium Integrin Binding protein 1 (CIB1) Competitor (AID 1508618); note: % is set by controls: 0 for no effect and ±100 for the full control effect
Chain of Calcium and integrin-binding protein 1 (Homo sapiens) (Q99828 whole entry, looked up): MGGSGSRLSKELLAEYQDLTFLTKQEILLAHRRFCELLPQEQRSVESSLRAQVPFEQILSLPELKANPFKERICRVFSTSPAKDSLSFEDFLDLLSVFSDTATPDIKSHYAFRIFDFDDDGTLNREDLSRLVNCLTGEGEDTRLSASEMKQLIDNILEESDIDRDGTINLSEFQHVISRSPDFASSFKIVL
How it was run: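 Fluorescence polarization with 1 uM CIB1-GST and 100 nM FITC-alphaIIb peptide in HEPES pH 7.4, NaCl, 5 mM CaCl2, Tween20. Compounds at up to 114 uM final, preincubated with protein 15 min; read after 15 min more at RT.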

[4] = target: Calcium and integrin-binding protein 1 (Homo sapiens) (UniProt Q99828); assay: Primary qHTS for Identification of Calcium Integrin Binding Protein 1 (CIB1) Competitor (AID 1508620);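 note: GST tagged CIB1 binding a fluorescein labelled alphaIIb integrin peptide tracer; top concentration of the series differs between compounds; % is set by controls: 0 for no effect and ±100 for the full control effect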
How it was run: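 Fluorescence polarization competition: GST-tagged CIB1 (1 uM final) preincubated with compound 15 min at room temperature, then FITC-labelled alphaIIb peptide (100 nM final) added. After 15 min at room temperature, polarization read at Ex 480/Em 540.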

[5] = Validation qHTS assay for inhibitors of Activation Induced Cytidine Deaminase (AID): UDG Counterscreen signal (AID 1347427); note: 0% is about no effect
How it was run: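 Counterscreen read of UDG activity (2 U/mL, 4/3x) in the FRET deamination format with AID (1 uM, 4/3x), DJC20/DJC23 substrates (250 nM, 4x), 4 h at room temperature. NaOH stop, fluorescence at 560 ex/665 em.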

[6] = Primary qHTS for inhibitors of La Crosse Virus (LACV) - induced cell death in SH-SY5Y cells (AID 1508616);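 note: top concentration of the series differs between compounds; 0% = infected DMSO wells and 100% = uninfected DMSO wells; higher means more rescue of cells from virus-induced death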
How it was run: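 Luminescent ATP readout (ATPLite 1step, 5 min room temperature) measured rescue from LACV-induced death after 6 days of infection at 0.01 MOI; normalized to infected DMSO wells and uninfected DMSO wells.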

[7] = Counterscreen qHTS for small molecule stabilizers of the endoplasmic reticulum resident proteome: GLuc-NoTag assay (AID 1508627); note: potency is the fitted concentration of half-maximal effect
How it was run: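 SH-SY5Y cells stably expressing constitutively secreted GLuc without SERCaMP tag, exposed to compound for 19 hr, then to 100 nM thapsigargin for 4 hr at 37C. Medium luciferase was read by coelenterazine luminescence without lysis.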

[8] = Primary qHTS for small molecule stabilizers of the endoplasmic reticulum resident proteome: Secreted ER Calcium Modulated Protein (SERCaMP) assay (AID 1508630); note: % is set by controls: 0 for no effect and ±100 for the full control effect
How it was run: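 GLuc-SERCaMP-expressing SH-SY5Y cells, pretreated 16 h with compound, are challenged with thapsigargin to empty ER calcium stores; after 4 h, coelenterazine is added directly to the medium and luminescence is imaged.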

[9] = qHTS to identify inhibitors of the type 1 interferon - major histocompatibility complex class I in skeletal muscle: primary screen against the NCATS Mechanism Interrogation Plate v5.0 (MIPE) Libary (AID 1347411);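 note: plate controls were vehicle for no effect and reference inhibitor for full effect; nearly all actives have a fitted effect of over 65% in size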
How it was run: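 Immortalized human C25cl48 myoblasts with HiBit knocked into endogenous HLA-B*08:01 were stimulated with 4.0 ng/ml IFN-beta and exposed to compounds (11-point 1:3 titration, top 46 uM final) for 24 hrs at 37 C; HiBiT lytic luminescence measured.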

[10] = target: Single-stranded DNA cytosine deaminase (Homo sapiens) (UniProt Q9GZX7); assay: Validation qHTS assay for inhibitors of Activation Induced Cytidine Deaminase (AID): AID signal (AID 1347429); note: % is set by controls: 0 for no effect and ±100 for the full control effect
Chain of Single-stranded DNA cytosine deaminase (Homo sapiens) (Q9GZX7 whole entry, looked up): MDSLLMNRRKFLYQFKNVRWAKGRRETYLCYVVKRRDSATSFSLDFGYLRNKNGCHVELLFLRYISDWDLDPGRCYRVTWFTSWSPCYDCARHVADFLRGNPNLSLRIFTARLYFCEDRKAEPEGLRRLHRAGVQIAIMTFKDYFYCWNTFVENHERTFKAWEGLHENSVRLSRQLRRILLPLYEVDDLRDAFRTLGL
How it was run: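 AID and UDG were combined and compounds added at final up to 114 uM, then DJC20/DJC23 FRET substrate was added for 4 hr at room temperature. NaOH was then added for 30 min before fluorescence was read at 540/590 nm.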

[11] = qHTS to identify inhibitors of the type 1 interferon - major histocompatibility complex class I in skeletal muscle: primary screen against the NCATS Pharmaceutical Collection (AID 1347407)
How it was run: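 A qHTS format is used: 8-point, 1:5 compound series with 46 uM top final concentration, applied alongside 4 ng/ml IFN-beta to HLA-B*08:01-HiBiT knock-in myoblasts. Luminescence is measured after 24 h treatment.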

[12] = target: Protein phosphatase 1D (Homo sapiens) (UniProt O15297); assay: RapidFire Mass Spectrometry qHTS Assay for Modulators of WT P53-Induced Phosphatase 1 (WIP1) (AID 1347424);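 note: amount of dephosphorylated VEPPL-S-QETFS peptide product formed by WIP1; series mostly up to about 63 µM; plate controls were DMSO wells for no effect and GSK830371 inhibitor control at 10 µM for full effect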
Chain of Protein phosphatase 1D (Homo sapiens) (O15297 whole entry, looked up): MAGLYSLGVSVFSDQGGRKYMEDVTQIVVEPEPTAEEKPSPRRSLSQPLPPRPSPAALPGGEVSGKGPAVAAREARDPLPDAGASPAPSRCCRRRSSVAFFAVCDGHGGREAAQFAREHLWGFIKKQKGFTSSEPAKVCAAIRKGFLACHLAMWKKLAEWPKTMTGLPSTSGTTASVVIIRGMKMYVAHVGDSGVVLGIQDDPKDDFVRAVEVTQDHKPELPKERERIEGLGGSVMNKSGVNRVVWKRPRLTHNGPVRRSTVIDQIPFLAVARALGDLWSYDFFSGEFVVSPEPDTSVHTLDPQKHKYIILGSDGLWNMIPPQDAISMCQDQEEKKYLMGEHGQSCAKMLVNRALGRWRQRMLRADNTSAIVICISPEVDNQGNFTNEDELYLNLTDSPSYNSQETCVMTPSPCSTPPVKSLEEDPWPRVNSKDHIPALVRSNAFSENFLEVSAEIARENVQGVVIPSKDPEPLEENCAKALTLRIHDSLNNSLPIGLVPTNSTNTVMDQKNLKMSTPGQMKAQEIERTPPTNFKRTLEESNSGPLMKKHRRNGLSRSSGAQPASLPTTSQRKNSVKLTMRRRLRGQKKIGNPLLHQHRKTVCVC
How it was run: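 10 nM WIP1 preincubated with compounds 1 hr at room temperature in pH 7.5 Tris buffer with 30 mM MgCl2, 1 mM TCEP; 2 uM VEPPL-pS-QETFS phosphopeptide for 5 min, formic acid quench; dephosphorylated product quantified by RapidFire MS against labelled standard.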

[13] = target: Protein phosphatase 1D (Homo sapiens) (UniProt O15297); assay: Rhodamine-PBP qHTS Assay for Modulators of WT P53-Induced Phosphatase 1 (WIP1) (AID 1347425); note: % of control where 0% means no effect
How it was run: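 WIP1 (5 nM final) was preincubated with compound for 1 hour at room temperature. It then dephosphorylated 10 uM VEPPL-pS-QETFS peptide in Tris-HCl pH 7.5 with 30 mM MgCl2. Released Pi was detected by 10 uM Rh-PBP fluorescence (ex 525/em 598 nm) read at 1-min intervals for 11 min, as delta f1 - f0.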

[14] = A High-Content qHTS Against Drug Library for the Identification of Small Molecules that Inhibit DYT1 Early Onset Primary Dystonia-Associated Cell Pathology (AID 1645839; calls by dose curve; note: series mostly up to about 46 µM)
How it was run: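 Flp-In T-REx 293 cells with tetracycline-inducible EGFP-delE hTOR1A (WT EGFP-hTOR1A as reference), 800 cells/well; compound added with tetracycline, 48 h at 37 C. Fixed, permeabilized cells imaged; %pathology (punctate TorsinA) primary, cell count counterscreen.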

O=[N+]([O-])c1ccc(CNc2nc(NCc3cccc(C(F)(F)F)c3)nc3nc[nH]c23)cc1
inactive: Potency [1] | outcome [2] | outcome [3] | Potency [4]

O=C(CCSCc1ccco1)NNC(=O)N1Cc2ccccc2Oc2ccc(Cl)cc21
inactive: Potency [1] | outcome [2] | outcome [3]

Cn1cc(C2=C(c3ccc(Cl)cc3Cl)C(=O)NC2=O)c2ccccc21
active: Potency [7] 447 nM
inactive: Potency [1] | Potency [5] | Potency [6] | outcome [3] | Potency [8]

Nc1nc(SCc2ccc([N+](=O)[O-])cc2)c2ncn([C@@H]3O[C@H](CO)[C@@H](O)[C@H]3O)c2n1
inactive: Potency [1] | Potency [5] | Potency [6] | outcome [3]

CCN1/C(=C/C(C)=O)Sc2ccc(OC)cc21
inactive: Potency [1] | Potency [9] | Potency [5] | Potency [10] | Potency [6] | outcome [3]

S=C(S)OC1CC2CC1C1CCCC21 (centres undefined)
inactive: Potency [1] | Potency [5] | Potency [10] | Potency [6] | outcome [3] | Potency [8]

Fc1ccc2[nH]c(CN3CCN(c4ccccn4)CC3)cc2c1
inactive: Potency [1] | outcome [2] | outcome [3] | Potency [4]

CC(C)(C=O)Cc1cc(C(C)(C)C)c(O)c(C(C)(C)C)c1
inactive: Potency [1] | Potency [5] | Potency [6] | outcome [3]

CNCC[C@H](Oc1ccc(C(F)(F)F)cc1)c1ccccc1
inactive: Potency [1] | Potency [6] | Potency [8]

CCCN(CC1CC1)c1nc(C)nc(Nc2c(Cl)cc(Cl)cc2Cl)c1Cl
inactive: Potency [1] | Potency [5] | Potency [10] | Potency [6] | outcome [3] | Potency [7] | Potency [8]

CN[C@H](CC(C)C)C(=O)N[C@H]1C(=O)N[C@@H](CC(N)=O)C(=O)N[C@H]2C(=O)N[C@H]3C(=O)N[C@H](C(=O)N[C@H](C(=O)O)c4cc(O)cc(O)c4-c4cc3ccc4O)[C@H](O)c3ccc(c(Cl)c3)Oc3cc2cc(c3O[C@@H]2O[C@H](CO)[C@@H](O)[C@H](O)[C@H]2O[C@H]2C[C@](C)(N)[C@H](O)[C@H](C)O2)Oc2ccc(cc2Cl)[C@H]1O
inactive: Potency [1] | outcome [2] | outcome [3]

COCCOc1cc2ncnc(Cl)c2cc1OCCOC
inactive: Potency [1] | outcome [2] | outcome [3]

O=C(O)CC[C@@H](C(=O)O)N1C(=O)c2ccccc2C1=O
inactive: Potency [1] | Potency [5] | Potency [10] | Potency [6] | outcome [3]

CCNC(=O)[C@H]1O[C@@H](n2cnc3c(N)nc(NCCc4ccc(CCC(=O)O)cc4)nc32)[C@H](O)C1O (some centres undefined)
inactive: Potency [1] | outcome [2] | outcome [3]

COC(=O)c1c(C)[nH]c(C)c1C(=O)c1ccccc1Cc1ccccc1
inactive: Potency [1] | Potency [5] | Potency [10] | Potency [6] | outcome [3] | Potency [8]

Brc1cc2c(cc1[C@H]1Nc3ccccc3[C@H]3C=CC[C@H]31)OCO2
inactive: Potency [1] | outcome [2] | outcome [3]

C#CC1(O)CC[C@H]2[C@@H]3CCC4=CCCC[C@@H]4[C@H]3CC[C@@]21C (some centres undefined)
inactive: Potency [11] | Potency [12] | outcome [13] | Potency [6] | Potency [4] | Potency [8]

Cc1nc2ccccc2n1Cc1ccc(Cl)cc1
inactive: Potency [11] | Potency [12] | outcome [13] | Potency [6] | Potency [4] | Potency [8] | Potency [14]

CN1CCN(c2cc3c(nn2)Oc2ccccc2N3C)CC1
inactive: Potency [11] | Potency [12] | outcome [13] | activity change [6] 13.6% [at 1.78 µM] | Potency [4] | Potency [8] | Potency [14]

CCOC(=O)c1ccccc1O
inactive: Potency [11] | Potency [12] | outcome [13] | Potency [6] | Potency [4] | Potency [14]

O=C(Nc1ccc2[nH]ncc2c1)C1CCC1
inactive: Potency [1] | outcome [3] | Potency [4]

NC(=O)C(c1ccccc1)(c1ccccc1)[C@@H]1CCN(CCc2ccc3c(c2)CCO3)C1
inactive: Potency [11] | Potency [12] | outcome [13] | Potency [6] | Potency [4]

c1ccc2sc(SN3CCOCC3)nc2c1
inactive: Potency [11] | Potency [12] | outcome [13] | Potency [6] | Potency [4] | Potency [14]

CNC(=O)c1c(I)c(NC(=O)CCCCC(=O)Nc2c(I)c(C(=O)O)c(I)c(C(=O)NC)c2I)c(I)c(C(=O)O)c1I
inactive: Potency [11] | Potency [12] | outcome [13] | Potency [6] | Potency [4] | Potency [8] | Potency [14]

c1ccc(CCNc2nc(-c3ccccc3)cs2)cc1
inactive: Potency [11] | Potency [12] | outcome [13] | Potency [6] | Potency [4] | Potency [8] | Potency [14]

Cc1ccc(O)c(-n2nc3ccccc3n2)c1
inactive: Potency [11] | Potency [12] | outcome [13] | Potency [6] | Potency [4] | Potency [8] | Potency [14]

CS(=O)(=O)c1ccc(-n2nc(C(F)(F)F)cc2-c2ccc(F)cc2)cc1
inactive: Potency [1] | outcome [3] | Potency [4]

COc1ccccc1CN[C@@H]1CCCN[C@@H]1c1ccccc1
inactive: Potency [1] | outcome [3]

O=C(/C=C/c1ccccc1)NCCO
inactive: Potency [11] | Potency [12] | outcome [13] | Potency [6] | Potency [4] | Potency [8]

CC(=O)SCC(CC(=O)c1ccc(C)cc1)C(=O)O (centres undefined)
inactive: Potency [11] | Potency [12] | outcome [13] | Potency [6] | Potency [4] | Potency [14]

NCCO
inactive: Potency [11] | Potency [12] | outcome [13] | Potency [6] | Potency [4] | Potency [7] | Potency [14]

O=C(CCN1CCN(CCO)CC1)N1c2ccccc2Sc2ccc(C(F)(F)F)cc21
inactive: Potency [11] | Potency [12] | outcome [13] | Potency [6] | Potency [4] | Potency [8] | Potency [14]

O=C(O)Cc1ccc2c(c1)C(=O)c1ccccc1CO2
inactive: Potency [11] | Potency [12] | outcome [13] | Potency [6] | Potency [4] | Potency [7] | Potency [14]
